Measurements published in PubChem BioAssay (NCI).
Compounds without any hit were thinned out: in the full panel of roughly 83,000, 20% have a hit.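 Results are percent growth after 48 hours of single-concentration exposure. 100 means growth as in untreated cells, lower positive values show inhibition; negative values down to -100 show cell death.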 Unmarked numbers belong to inactive results. Activity calls are given as the source filed them. The calls were made as follows: active = growth percent below 10; inactive = the rest.

Assays:
Assay in all cases: NCI-60 one-dose screen, 48 h (100 = growth as untreated, 0 = no growth, -100 = all killed)
Details in all cases: 10 µM unless noted
HCT-15 colon = tested on: HCT-15 colon
HT29 colon = tested on: HT29 colon
SNB-75 CNS = tested on: SNB-75 CNS
SNB-19 CNS = tested on: SNB-19 CNS
U251 CNS = tested on: U251 CNS
PC-3 prostate = tested on: PC-3 prostate
SK-MEL-5 melanoma = tested on: SK-MEL-5 melanoma
UACC-62 melanoma = tested on: UACC-62 melanoma
SK-MEL-28 melanoma = tested on: SK-MEL-28 melanoma

Compound	growth (HCT-15 colon)	growth (HT29 colon)	growth (SNB-75 CNS)	growth (SNB-19 CNS)	growth (U251 CNS)	growth (PC-3 prostate)	growth (SK-MEL-5 melanoma)	growth (UACC-62 melanoma)	growth (SK-MEL-28 melanoma)
C/C(=N\N=C\c1cc([N+](=O)[O-])ccc1Cl)c1ccc2c(c1)Nc1ccccc1S2	72.4%	72.2%	5.46% (active)	51.6%	7.09% (active)	82.4%	78.6%	69.6%	90.7%
Nc1nnc(-c2c[nH]c3ncc(Br)cc23)c(-c2c[nH]c3ccc(F)cc23)n1	25.3%	21.8%	33.7%	50.6%	45.5%	58.6%	0.13% (active)	15.6%	29.8%
COc1cc(-c2nc3ccc(C)cc3[nH]2)ccc1OCc1nnc(-c2ccc(Br)cc2)o1	19.2%	-53.7% (active)	85.7%	57.7%	5.13% (active)	27.9%	20.2%	19.9%	27.1%
Cn1cc(-c2nnc(N)nc2-c2c[nH]c3ccccc23)c2cccnc21	28.9%	17.2%	28.5%	51.6%	41.6%	57.8%	24.4%	33.9%	55%
COc1ccc(-c2cc(C(=O)NCc3ccccc3)nn2-c2ccc(S(C)(=O)=O)cc2)cc1OC	108%	102%	62.5%	95.2%	99.2%	110%	97.1%	111%	134%
COc1cc2c(c(OC)c1OC)C(=O)CC(c1cccc(NC(=O)c3cc(NC(=O)[C@H](CO)NC(=O)OC(C)(C)C)ccc3Cl)c1)O2 (stereo partly specified)	35.4%	15.7%	54.8%	45%	25.4%	28.1%	14.3%	40.2%	21%
COc1cc(C2CC(c3cc(OC)c(OC)c(OC)c3)=Nc3c(N)nc(N)nc3N2)ccc1Oc1nc(NCCO)nc(N2CCOCC2)n1 (stereo unspecified)	102%	107%	88.7%	94.9%	101%	100%	99%	102%	108%
O=C(Nc1ccccc1)N1CCN(c2cc(-c3cn(-c4ccccc4)nc3-c3cccc(O)c3)ccn2)CC1	21.4%	75.8%	101%	81.9%	63%	43%	40%	50.4%	73.2%
O=C1Nc2cc(Cl)ccc2/C1=C/c1cccc(OCc2ccccn2)c1	7.16% (active)	0.146% (active)	51.3%	20.5%	-17.4% (active)	20.1%	6.08% (active)	5.17% (active)	39.5%
Cc1ccc(NCC(=O)Cn2cc(COc3ccc(C=Nc4cnc5ccccc5c4)cc3)nn2)cc1	112%	116%	111%	97.9%	101%	106%	102%	97.8%	112%
COCOc1cc2oc(C(=O)N[C@@H](Cc3ccccc3)C(O)C(=O)NCc3ccccc3)c(C)c(=O)c2cc1OCOC (stereo partly specified)	94.4%	77.5%	21.7%	47.3%	41.3%	101%	49.9%	63.6%	70.9%
CCOP(=O)(OCCCl)c1nc(-c2ccc(C)cc2)oc1NCc1ccccc1 (stereo unspecified)	57.6%	81.7%	69.9%	65.8%	74.6%	44.4%	84.8%	60.4%	108%
COc1ccc2[nH]cc(-c3nnc(N)nc3-c3c[nH]c4ncc(Br)cc34)c2c1	90.8%	96.7%	93.5%	91%	76.1%	110%	91.1%	80.1%	98.9%
Cc1c(C(=O)NNC(=O)c2ccc(Cl)cc2)nnn1-c1ccc(Cl)cc1	93.5%	92.3%	83.6%	95.1%	99.8%	95.4%	99.5%	86.1%	94%
COc1cc(C2CC(c3cc(OC)c(OC)c(OC)c3)=NN2C(C)=O)ccc1OCc1ccccc1 (stereo unspecified)	34.6%	38%	49.3%	52.2%	44.3%	9.84% (active)	9.77% (active)	24%	42.1%
CC(=O)Nc1cccc(Nc2nccc(N[C@@H](C)c3ccccc3)n2)c1	7.75% (active)	2.53% (active)	7.86% (active)	25.6%	24.4%	30.5%	-31% (active)	20.6%	49.4%
COc1ccc(/C=C2\C(=O)Nc3ccc(Cl)cc32)cc1OCc1ccccn1	59.9%	76.5%	38.1%	42.4%	-5.73% (active)	38.3%	52.4%	20.7%	68%
C=C1CCC2C3(C)COC(c4ccc(F)cc4)OC3CCC2(C)C1C/C=C1/C(=O)OCC1O (stereo unspecified)	-42.3% (active)	-4.77% (active)	-21.6% (active)	-55.8% (active)	-94.4% (active)	-43.6% (active)	-90.3% (active)	-8.34% (active)	-70.3% (active)
CNC(=O)c1cc(Oc2ccc3nc(NC(=O)Nc4cccc(OC(F)(F)F)c4)sc3c2)ccn1	51.1%	25%	6.6% (active)	-46.6% (active)	2.42% (active)	4.97% (active)	53.7%	-4.81% (active)	31.9%
COc1cc(NC(=O)c2cccc(C3CCc4c(cc(OC)c(OC)c4OC)O3)c2)cc(OC)c1OC (stereo unspecified)	7.46% (active)	3.59% (active)	11.5%	27.1%	13.5%	18.2%	-58% (active)	-28.6% (active)	38.9%
COc1cc2oc(-c3cccc(NC(=O)[C@H](Cc4ccccc4)NC(=O)OC(C)(C)C)c3)cc(=O)c2c(OC)c1OC	17.4%	22.8%	97.6%	40%	36.6%	39.7%	17.9%	54.6%	49.9%
CSc1ccc(NC(=O)c2ccc3nn(/C(C#N)=C/c4ccccn4)nc3c2)cc1	-72.1% (active)	-86.1% (active)	35.1%	-75.7% (active)	-79.9% (active)	-73.7% (active)	-92.8% (active)	-96.3% (active)	-98.4% (active)
CC1=C(C(=O)c2ccccc2)C(c2cccc3ccccc23)n2c(nc3ccccc32)N1 (stereo unspecified)	70.3%	50.5%	60.3%	66.1%	17%	53.2%	62.1%	37.5%	84.1%
CC1=C(C(=O)c2ccccc2)C(c2cccc(Cl)c2Cl)n2c(nc3ccccc32)N1 (stereo unspecified)	68.7%	54.6%	43%	39.3%	16.9%	45%	54.5%	36.6%	90.2%
CC(=O)Oc1ccccc1C(=O)[Se]CC(=O)Nc1cccc(C(F)(F)F)c1	-79.8% (active)	-38.7% (active)	-39.2% (active)	-78.5% (active)	-48.3% (active)	24.9%	-86.4% (active)	-56.7% (active)	-58.8% (active)
CSc1ccc(C(=O)Nc2ccc3nn(/C(C#N)=C/c4ccccn4)nc3c2)cc1	-70.1% (active)	-88.6% (active)	33.1%	-70.9% (active)	-84.1% (active)	-28% (active)	-54.9% (active)	-91.2% (active)	-83.5% (active)
CCCCOc1ccc(NC(=O)c2sc3nc(C)ccc3c2N)cc1	36.7%	40.2%	-17.3% (active)	0.979% (active)	0.73% (active)	36.8%	3.73% (active)	40%	50.7%
COc1cc2oc(-c3cccc(C(=O)Nc4cccc([N+](=O)[O-])c4)c3)cc(=O)c2c(OC)c1OC	58.1%	59.9%	-6.58% (active)	-4.16% (active)	23.8%	33.3%	43.4%	18.4%	25.3%
C[C@H](Nc1nc(NCCc2ccccc2)nc2ccccc12)c1ccccc1	-91.2% (active)	-90.6% (active)	-44.6% (active)	-75% (active)	-77.7% (active)	-54.5% (active)	-100% (active)	-95% (active)	-98.5% (active)
